The values below come from PubChem BioAssay (NCI).

About 83,000 compounds went through this panel and 20% of them were active in at least one assay; those are over-represented in the sample as a whole.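 The endpoint reported here, percent growth, reads 100 for growth as untreated, 0 for no net growth and -100 for all cells dead.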 Unmarked numbers belong to inactive results. Calls of active or inactive are those of the source. Rule for the calls: active = growth percent below 10; inactive = the rest.

In the assay the test system is SW-620 colon. Put plainly: NCI-60 one-dose screen, 48 h (100 = growth as untreated, 0 = no growth, -100 = all killed). The note with it: 10 µM.
For `Cc1n[nH]c(C)c1N=Nc1cccc2c1C(=O)c1ccccc1C2=O`, the growth was 84.6%.

On to `O=C(CCCCNC(=O)c1nc(-c2ccccc2)n(-c2ccccc2)n1)NO`, for which the growth is 64.4%. The value for `Cc1c(Cl)cccc1NC(=O)CN1CCOCC1` was 94.5%. `COc1ccc2nc3cc(Cl)ccc3c(N)c2c1`: the growth was -70.2% (active). In the case of `Cc1ccc(C(=O)/C=C/c2ccccc2)s1` it was 100%; in that of `CC(=O)/C(=C/c1ccc(Br)cc1)C(=O)c1ccccc1`, 58.2%. The value for `CN1C(=O)C2(Nc3cc(Cl)ccc3S2)c2cc(Cl)ccc21` (centres undefined) was 94%. Consider `COc1cc(CNC(=O)C2CSC3(C)c4ccccc4C(=O)N23)cc(OC)c1OC` (centres undefined), for which the growth was 101%. The value for `Brc1ccc2c(c1)-c1ccccc1C1=NCCN12` was -34.3% (active); that for `COc1cc(-c2nn(-c3ccc(NC(=O)NCCNS(=O)(=O)c4ccc(F)cc4)cc3)cc2-c2ccncc2)ccc1Cl` was 18.3%; that for `Cc1cc(Cl)ccc1Nc1nc(C(F)(F)F)ccc1C(=O)N/N=C/c1cccc(O)c1` was 27.8%. The value for `CS(=O)(=O)c1nccc(-c2c(-c3cccc(OCc4ccc(F)cc4)c3)nc3sccn23)n1` was 48.4%; that for `COc1cc(/C=C/c2cc(/C=C/c3ccc(O)c(OC)c3)n(C(=O)Nc3ccc(C)cc3)n2)ccc1O` was 8.12% (active).

Turning to `CCCN(CCC)C(=O)[C@H](CC)[C@@H]1CC[C@@H](C)[C@@H]([C@H](C)[C@@H](O)[C@@H](C)C(=O)[C@H](CC)C2O[C@]3(C=C[C@@H](O)[C@]4(CC[C@@](C)([C@H]5CC[C@](O)(CC)[C@H](C)O5)O4)O3)[C@H](C)C[C@@H]2C)O1` (some centres undefined), the growth is 9.23% (active).

Regarding `COc1cc2cc(Oc3ccc(NC(=O)c4cccc(C(F)(F)F)c4)cc3)c(C)nc2cc1OC`, the growth was 54.8%. In the case of `CCc1cc(Cl)c(OC)c(C(=O)NCC2CCCN2CC)c1O` (centres undefined) it was 91.7%; in that of `CN1CCc2c(sc3nc4n(-c5ccc(Cl)cc5)cnn4c(=O)c23)C1`, 110%. In the case of `O=C(N/N=C/c1ccc([N+](=O)[O-])cc1)c1ccccc1Nc1cccc(C(F)(F)F)c1` it was 102%; in that of `COc1ccc(/C=C2\CCCC3=C2NC(N)=NC3c2ccc(OC)c(OC)c2)cc1OC` (centres undefined), 40.7%. In the case of `CCOC(=O)CN(c1sc(C)c(C)c1C(=O)OCC)S(=O)(=O)c1ccc(C)cc1` it was 100%.

For the compound `CC(=O)OC1CC2C(C)(C)CCC[C@]2(C)C2=C1C(O)=C(C(C)C)C(=O)C2=O` (some centres undefined), the growth is -51% (active). As for `CCC(=O)OC1CCC2C3CCC(=O)OC3C(C)(CCC(=O)O)CC12C` (centres undefined), the growth is -11.3% (active). Regarding `CNC(=O)c1cn(C2CC2)c2cc(N3CCN(C(=O)c4cc(OC)c(OC)c(OC)c4)CC3)c(F)cc2c1=O`, the growth was 103%. On to `CCCCN(CCCC)C(=O)[C@H](CC)[C@@H]1CC[C@@H](C)[C@@H]([C@H](C)[C@@H](O)[C@@H](C)C(=O)[C@H](CC)C2O[C@]3(C=CC(=O)[C@]4(CC[C@@](C)([C@H]5CC[C@](O)(CC)[C@H](C)O5)O4)O3)[C@H](C)C[C@@H]2C)O1` (some centres undefined), for which the growth is 25.7%. The value for `CCn1c2ccc(O)cc2c2c(C)c3c[n+](C)ccc3c(C)c21` was 41.3%; that for `COc1ccc(Cl)cc1Nc1nc(C(F)(F)F)ccc1C(=O)N/N=C/c1cc(OC)c(OC)c(OC)c1` was 16.7%; that for `O=C(CI)OCC(COC(=O)CI)OC(=O)CI` was 27.5%. In the case of `COc1ccc(-c2cc(-c3ccc(OC)c(OC)c3)nc(SCCCC(=O)NO)n2)cc1` it was 2.56% (active); in that of `O=C(CSc1nnc(-c2ccc(Cl)cc2)o1)Nc1ccc(C(=O)/C=C/c2ccc(Cl)cc2)cc1`, 101%; in that of `CCCc1cn(CC(=O)Nc2nc3ccccc3s2)nn1`, 99.9%. As to `COc1ccc2c(c1)CC=C1[C@@H]2CC[C@]2(C)C(=O)/C(=N/O)C[C@@H]12`, the growth was 78.4%.

Take `Cc1ccc(Cl)cc1NC(=O)CCl`: the growth was 73.7%.

For the compound `O=C(CCCSc1nc(-c2ccccc2)cc(-c2ccc(Cl)cc2)n1)NO`, the growth is 17.4%. The value for `CC(=O)N[C@H](C(=O)N[C@@H](CCCNC(=N)N)C(=O)N[C@@H](CCCCN)C(=O)N[C@@H](CCCNC(=N)N)C(=O)N[C@]1(C)CCCCCC/C=C\CCC[C@@](C)(C(=O)N[C@@H](CCCNC(=N)N)C(=O)N[C@@H](CCC(=O)O)C(=O)N[C@@H](CC(C)C)C(=O)N[C@H](C(=O)N[C@@H](CCC(=O)O)C(N)=O)C(C)C)NC(=O)[C@H](CCC(N)=O)NC(=O)[C@H](CC(C)C)NC(=O)[C@H](CC(C)C)NC(=O)[C@H](CCCNC(=N)N)NC(=O)[C@H](CCCNC(=N)N)NC(=O)[C@H](CC(C)C)NC1=O)C(C)C` was 25.9%.
